Data from PubChem BioAssay (NCATS).
Results filed as inconclusive are left out. The source made the active and inactive calls. Calls come from the whole dose curve; as a rule, active = well fitted cell-killing curve with a large enough effect; inconclusive = small, poorly fitted or top-dose-only effect, or effect the other way; inactive = no such curve, though single readings can be large or run the other way.

Assay: qHTS assay to identify small molecule inhibitors of chordoma cells - UCH-1 (AID 1259355); note: nearly all actives have a fitted effect of over 55% in size
Conditions: UCH-1 chordoma viability, CellTiter-Glo, 48 h, combination, with auranofin plus four topoisomerase inhibitors; series mostly up to 46.1 µM
Excerpt: NIH Chemical Genomics Center [NCGC]
Chordoma is a rare and slow growing tumor that can occur anywhere along the spine, from the base of the skull to the tailbone. Current treatment options for chordoma is surgery and radiation therapy for those who are not candidates for surgery. But chordomas tend to return in the same location or surrounding areas of the original tumor after surgery and/or radiation. Chemotherapy can slow down the progression of the tumor. As chordoma is slow growing, the general cytotoxic agents that kill fast growing cells are ineffective, and some patients have been reported to respond to molecularly targeted drugs.
NCATS Pharmaceutical Collection (NPC) containing approximately 3000 clinically approved and investigational drugs were used to screen at 15 concentrations in a chordoma cell lines, UCH-1, to identify small molecule compounds that can inhibit chordoma cell growth.
NCGC Assay Protocol Summary:
Human chordoma cell line UCH-1 was dispensed at 800 per well in 4uL of culture medium into white solid bottom 1536-well plates (Corning Life Sciences, Corning, NY) using a Multidrop Combi (Thermo Scientific, Waltham, MA) dispenser. The assay plates were incubated at 37 C and 5% CO2 for an overnight, and then 23nL of compounds dissolved in DMSO and positive control were transferred using a Pintool station (Wako, San Diego, CA). Compound treatment was followed by the addition of 1uL of the combination compounds (1uM Auranofin, 500nM each of Camptothecin, Doxorubicin, Rubitecan, and Topotecan) and assay medium to each well of the assay plates using Flying Reagent Dispenser (FRD, Aurora Discovery, San Diego, CA). The assay plates were incubated at 37 C and 5% CO2 for 48hr. Then 5uL of CellTiter-Glo reagent (Promega Corporation, Madison, WI) was added to each well of the assay plates using FRD. After 30min incubation at room temperature, the luminescence signal was quantified using a ViewLux plate reader (PerkinElmer, Shelton, CT).
With `O=C(O)c1nc(=O)[nH]c(=O)[nH]1` the outcome was “inactive”.
With `CC(C)CN(C[C@@H](O)[C@H](Cc1ccccc1)NC(=O)O[C@H]1CO[C@H]2OCC[C@H]21)S(=O)(=O)c1ccc(N)cc1` the outcome was “inactive”.
In the case of `COc1cc2c(cc1OC)CC(=O)N(CCCN(C)C[C@H]1Cc3cc(OC)c(OC)cc31)CC2`, the outcome is reported as “inactive”.
For `COc1ccnc(CS(=O)c2nc3ccc(OC(F)F)cc3[nH]2)c1OC` (stereo not drawn), the outcome was “inactive”.
For `NS(=O)(=O)c1cc(Cl)c(Cl)c(S(N)(=O)=O)c1`, the outcome was “inactive”.
With `CN1CC(=O)N2C(Cc3c([nH]c4ccccc34)[C@H]2c2ccc3c(c2)OCO3)C1=O` (stereo partly drawn) the outcome was “inactive”.
With `CS(=O)(=O)c1ccc(C2=C(c3ccccc3)C(=O)OC2)cc1` the outcome was “inactive”.
With `CN1CCN2c3ncccc3Cc3ccccc3C2C1` (stereo not drawn) the outcome was “inactive”.
With `N#Cc1c(N(CC(=O)O)CC(=O)O)sc(C(=O)O)c1CC(=O)O` the outcome was “inactive”.
In the case of `COc1c(C)c2c(c(O)c1CC=C(C)CCC(=O)OCCN1CCOCC1)C(=O)OC2`, the outcome is reported as “inactive”.
For `CC[C@H](C)C(=O)O[C@H]1C[C@H](O)C=C2C=C[C@H](C)[C@H](CC[C@@H](O)C[C@@H](O)CC(=O)O)[C@H]21`, the outcome was “inactive”.
In the case of `Cc1cc2nc3c(=O)[nH]c(=O)nc-3n(CC(O)C(O)C(O)CO)c2cc1C` (stereo not drawn), the outcome is reported as “inactive”.
In the case of `N#CC(c1ccc(Cl)cc1)c1c(Cl)cc(-n2ncc(=O)[nH]c2=O)cc1Cl` (stereo not drawn), the outcome is reported as “inactive”.
